{"source": "PubChem BioAssay", "note": "Active and inactive are the calls of the source. How the calls were made is not given here.", "data": [{"target": "Pantothenate synthetase (Mycobacterium tuberculosis (strain ATCC 25618 / H37Rv)) (UniProt P9WIL5)", "sequence (P9WIL5 whole entry, looked up)": "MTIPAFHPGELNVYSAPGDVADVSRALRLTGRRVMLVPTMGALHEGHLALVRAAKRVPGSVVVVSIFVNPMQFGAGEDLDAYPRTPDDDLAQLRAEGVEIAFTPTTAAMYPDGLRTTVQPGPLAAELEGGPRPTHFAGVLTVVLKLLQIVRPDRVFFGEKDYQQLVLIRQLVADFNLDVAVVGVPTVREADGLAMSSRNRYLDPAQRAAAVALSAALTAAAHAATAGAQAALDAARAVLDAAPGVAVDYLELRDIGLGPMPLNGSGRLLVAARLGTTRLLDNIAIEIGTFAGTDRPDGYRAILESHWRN", "experiment": "Recombinant Mtb pantothenate synthetase (PanC) inhibitors, coupled enzyme, confirmatory (AID 375);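 further: 0% = full reaction with vehicle and 100% = no enzyme background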", "conditions": "coupled enzyme assay; at 10 µM, hits give high values", "values": [{"smiles": "N#Cc1c(NC(=O)COC(=O)C2CC3C=CC2C3)oc(-c2ccccc2)c1-c1ccccc1", "note": "(stereo not given)", "inhibition": "1% (inactive)"}, {"smiles": "Cc1cccc2cc(CN(CCCO)C(=O)Nc3ccc(Cl)cc3)c(=O)[nH]c12", "inhibition": "5% (inactive)"}, {"smiles": "CCOC(=O)N1CCC(NC(=O)c2cc3c(=O)n(C)c4ccccc4c3n2C)CC1", "inhibition": "0% (inactive)"}, {"smiles": "O=C(Cn1c(NCCO)nc2ccccc21)c1ccccc1", "inhibition": "6% (inactive)"}, {"smiles": "COc1ccc(S(=O)(=O)Cc2ccc(C(=O)N3CCN(c4ccccc4)CC3)o2)cc1", "inhibition": "0% (inactive)"}, {"smiles": "Cc1[nH]c(=O)[nH]c(=O)c1S(=O)(=O)N1CCCC(C(=O)NCc2ccco2)C1", "note": "(stereo not given)", "inhibition": "5% (inactive)"}, {"smiles": "Cc1noc(/C=C/N(C)C)c1S(=O)(=O)N1CCCC(C(=O)N2CCCCC2)C1", "note": "(stereo not given)", "inhibition": "7% (inactive)"}, {"smiles": "c1ccc(C(Cc2nc(-c3ccccn3)no2)c2ccccc2)cc1", "inhibition": "0% (inactive)"}, {"smiles": "CC(=O)Nc1ccc(N=Cc2ccc[nH]2)cc1", "inhibition": "0% (inactive)"}, {"smiles": "COc1ccccc1-c1ccc(Nc2cccc(C(C)=O)c2)nn1", "inhibition": "0% (inactive)"}, {"smiles": "O=C(O)c1oc2ccccc2c1-n1cccc1", "inhibition": "6% (inactive)"}, {"smiles": "CCCc1nnc(NC(=O)CCC(=O)N2CCN(CCOc3ccc(C)cc3)CC2)s1", "inhibition": "5% (inactive)"}, {"smiles": "Cc1ccc(-c2nnn(CC(=O)N(CC(=O)NC3CCCCC3)c3cnc4ccccc4c3)n2)o1", "inhibition": "8% (inactive)"}, {"smiles": "CCOC(=O)c1cc2n(n1)C(C(F)(F)C(F)(F)F)CC(C)N2", "note": "(stereo not given)", "inhibition": "1% (inactive)"}, {"smiles": "Cc1cccc(CCNC(=O)C2CCCN(S(=O)(=O)c3cnc[nH]3)C2)c1", "note": "(stereo not given)", "inhibition": "5% (inactive)"}, {"smiles": "CN(C)c1oc(-c2ccccc2F)nc1C#N", "inhibition": "1% (inactive)"}, {"smiles": "Cc1csc(NC(=O)CCS(=O)(=O)c2ccc(Br)cc2)n1", "inhibition": "2% (inactive)"}, {"smiles": "Cc1ccsc1C(C(=O)NC1CCCCC1)N(C(=O)Cc1cccs1)C1CC1", "note": "(stereo not given)", "inhibition": "0% (inactive)"}, {"smiles": "CCOC(=O)N1CCN(C(=O)C(NS(=O)(=O)c2cccc3nsnc23)c2ccccc2)CC1", "note": "(stereo not given)", "inhibition": "0% (inactive)"}, {"smiles": "CCOc1ccc(Cc2nn[nH]n2)cc1", "inhibition": "1% (inactive)"}, {"smiles": "COc1ccc(Cn2c(N)c(C#N)c3nc4ccccc4nc32)cc1OC", "inhibition": "1% (inactive)"}, {"smiles": "COc1ccc2c(c1)n([O-])c1c([n+]2=O)CCC1", "inhibition": "0% (inactive)"}, {"smiles": "COc1ccc(-c2cn3cc(C)ccc3n2)cc1OC", "inhibition": "8% (inactive)"}, {"smiles": "O=C(CN1CCN(Cc2ccccc2F)C1=O)NCc1cccnc1", "inhibition": "0% (inactive)"}, {"smiles": "O=C(Nc1nc(-c2ccncc2)cs1)C1COc2ccccc2O1", "note": "(stereo not given)", "inhibition": "0% (inactive)"}, {"smiles": "Cc1c(Cl)cccc1N1C(=O)c2ccccc2C1=O", "inhibition": "0% (inactive)"}, {"smiles": "COc1ccc(CN(C(=O)CN2C(=O)COc3ccccc32)C2CCCC2)c(OC)c1", "inhibition": "0% (inactive)"}, {"smiles": "O=C(c1ccco1)N1CCN(S(=O)(=O)c2ccc3c(c2)CCN3C(=O)C2CCC2)CC1", "inhibition": "0% (inactive)"}, {"smiles": "CCn1ncc(C2=NOC(C(=O)N3CCC(C(N)=O)CC3)C2)c1C", "note": "(stereo not given)", "inhibition": "0% (inactive)"}, {"smiles": "COc1ccc(S(=O)(=O)N2CCN(c3ccc(C)cc3C)CC2)cc1OC", "inhibition": "3% (inactive)"}, {"smiles": "CC(C(=O)NCc1cccnc1)N1C(=O)c2ccccc2C1=O", "note": "(stereo not given)", "inhibition": "0% (inactive)"}, {"smiles": "COc1ccc(CNC(=O)COC(=O)c2n[nH]c3ccccc23)cc1OC", "inhibition": "7% (inactive)"}, {"smiles": "Cc1ccc2oc(=O)c3cnn(CC(=O)N4CCCc5ccccc54)c3c2c1", "inhibition": "1% (inactive)"}, {"smiles": "O=C(CSc1ccc(Cl)cc1)OCc1nnc(-c2ccccc2)o1", "inhibition": "1% (inactive)"}, {"smiles": "O=C(c1ccccc1Oc1nnnn1-c1ccccc1)N1CCOCC1", "inhibition": "0% (inactive)"}, {"smiles": "C=CCc1ccccc1OCC(O)CN1CCN(Cc2ccc3c(c2)OCO3)CC1", "note": "(stereo not given)", "inhibition": "5% (inactive)"}, {"smiles": "CSc1ccccc1NC(=O)C1CCCO1", "note": "(stereo not given)", "inhibition": "7% (inactive)"}, {"smiles": "CCCCCC(=O)N1CC2(CC)CN(C(=O)CCCCC)CC(CC)(C1)C2=O", "inhibition": "4% (inactive)"}, {"smiles": "Clc1ccc(Cc2nn3c(-c4ccncc4)nnc3s2)cc1", "inhibition": "0% (inactive)"}, {"smiles": "CCOC(=O)Cn1c(CN2CCOCC2)nc2c1c(=O)[nH]c(=O)n2C", "inhibition": "0% (inactive)"}]}]}
